These results are taken from PubChem BioAssay (EPA / NIEHS).

Values joined by “and” are separate entries in the source; they are usually repeats but may differ in a detail not shown here. Identical values can stand only once. Inconclusive results are not listed. Active and inactive are the calls of the source. The calls were made as follows, unless noted: active = hit-call score of the fitted dose curve at least 0.9, where 1 is the maximum; inconclusive = response in the unintended direction; inactive = score below 0.9.

A short description of experiment [1]: ATG_XTT_Cytotoxicity: Cytotoxicity Assessment in the Attagene TRANS-FACTORIAL HepG2 Assay (AID 2283584).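 As to AC50: cells exposed to compound for 24 h before reading; active means loss of viability signal versus DMSO baseline.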 The gist of the method:
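Cells: human HepG2, transiently transfected with MRTU reporter constructs. Exposure 24 h. Readout: XTT, cell number. Baseline/neg ctrl DMSO; loss-of-signal scored.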

For experiment [2], the target named is Cellular tumor antigen p53 (Homo sapiens) (UniProt P04637). The experiment is described as follows: TOX21_p53_BLA_p2_ratio: Tox21 HCT-116 p53 Agonism Beta-lactamase Assay, Ratio, Phase 2 (AID 2283592). An outline of the steps:
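HCT116 p53-bla; 4000 cells/well; 5 h pre-incubation; cpd in DMSO, 217-fold dilution; 16 h 37C/5% CO2; CCF4-AM 2 h RT; Ex 405, Em 460/530 ratio; DMSO = baseline; positive fitting direction.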

Experiment [3] in a line: TOX21_p53_BLA_p3_viability: Viability Assessment in the Tox21 HCT-116 p53 Agonism Beta-lactamase Assay, Phase 3 (AID 2283593).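 Also: cells exposed to compound for 16 h before reading.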 An outline of the steps: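 HCT116 cells, 4000/well, dosed 5 h after plating by pin transfer (217-fold dilution from DMSO stock) and incubated 16 h at 37C, 5% CO2. Viability read as ATP luminescence with CellTiter-Glo after 30 min at room temperature.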

Experiment [4] concerns the target Cellular tumor antigen p53 (Homo sapiens) (UniProt P04637). Kind of experiment: TOX21_p53_BLA_p3_ratio: Tox21 HCT-116 p53 Agonism Beta-lactamase Assay, Ratio, Phase 3 (AID 2283596). An outline of the steps:
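HCT116 p53-bla cells (4000/well) given compound in DMSO (217-fold dilution) after 5 h, incubated 16 h at 37C. CCF4-AM substrate 2 h at room temperature; 460/530 nm emission ratio, gain fitted against DMSO.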

For experiment [5] the target is unchanged. The experiment is described as follows: TOX21_p53_BLA_p5_ratio: Tox21 HCT-116 p53 Agonism Beta-lactamase Assay, Ratio, Phase 5 (AID 2283599). An outline of the steps: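 HCT-116 p53-bla cells (4000/well) plated 5 h, dosed with compound (217-fold DMSO dilution) for 16 h at 37 C; CCF4-AM substrate 2 h at room temperature. Activity is the 460/530 nm emission ratio (405 nm excitation), fitted in gain-of-signal direction versus DMSO.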

A short description of experiment [6]: TOX21_p53_BLA_p5_viability: Viability Assessment in the Tox21 HCT-116 p53 Agonism Beta-lactamase Assay, Phase 5 (AID 2283600). The gist of the method: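 4000 cells/well; 5 h pre-incubation; DMSO compounds pin-transferred, 217-fold dilution; 16 h, 37C/5% CO2; CCF4-AM 2 h RT; CellTiter-Glo 30 min RT; luminescence.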
For experiment [7], the target named is Cellular tumor antigen p53 (Homo sapiens) (UniProt P04637). The experiment is described as follows: TOX21_p53_BLA_p4_ratio: Tox21 HCT-116 p53 Agonism Beta-lactamase Assay, Ratio, Phase 4 (AID 2283601). The gist of the method:
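HCT-116 p53 beta-lactamase reporter cells (4000/well) preincubated 5 h, then compound (217-fold dilution of DMSO stock) for 16 h at 37C. CCF4-AM substrate added 2 h at room temperature; 460/530 nm emission ratio fitted upward versus DMSO.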

Experiment [8] in a line: TOX21_p53_BLA_p4_viability: Viability Assessment in the Tox21 HCT-116 p53 Agonism Beta-lactamase Assay, Phase 4 (AID 2283597).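 Also: hits lower the luminescence signal meaning cytotoxicity.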 The gist of the method: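 Cells plated, 5 h pre-incubation; DMSO compounds pinned (217-fold dilution); 16 h, 37C/5% CO2; CCF4-AM 2 h RT; CellTiter-Glo 30 min RT; luminescence read.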
The test system of experiment [9] is Thyroperoxidase (TPO), gene 54314. The experiment is described as follows: CCTE_Simmons_AUR_rTPO: CCTE's Amplex UltraRed Assay for Thyroperoxidase (TPO) Inhibition, Simmons Lab (AID 2283662).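 As to AC50: potency for loss of signal meaning inhibition of peroxidase activity.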 An outline of the steps:
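Rat thyroid microsomal TPO + 25 uM AUR in 200 mM K phosphate; cpd 5 nM–87.5 uM [final], 8 conc, 0.5% DMSO; 300 uM H2O2 starts rxn; 37C dark 30 min; endpoint FI 544/590 nm; n=3.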

Experiment [10] is described as follows: CCTE_Simmons_CellTiterGLO_HEK293T: Viability Assessment in CCTE's Assays for Thyroperoxidase (TPO) Inhibition, Simmons Lab (AID 2283665).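 As to AC50: cells exposed to compound for 24 h before readout; actives reduce ATP signal below DMSO vehicle meaning cytotoxicity.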 The gist of the method:
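HEK293T cells in DMEM with 1% FBS, dosed 24 h at 37C with 8 concentrations, 5 nM–87.5 uM final, 0.5% DMSO. ATP measured by CellTiter Glo luminescence; loss of signal vs DMSO, three biological replicates.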
Background: Cellular ATP, detected with luciferase, serves as a proxy for viable cell number.

Experiment [11] in a line: STM_H9_OrnCyssISnorm_ratio: Stemina devTOX quickPredict H9 human embryonic stem cell (hESC)-based Assay for Ornithine (ORN):Cystine (CYSS) Ratio (AID 2283714). An outline of the steps:
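Undifferentiated H9 hESCs exposed 72 h, media and compound replaced every 24 h; final 24-h conditioned media deproteinized and analysed by UPLC-HRMS against C13 spike-ins. Value is the internal-standard-normalized ORN/CYSS ratio versus 0.1% DMSO.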

Experiment [12] in a line: CEETOX_H295R_MTT_cell_viability: Viability Assessment in the CeeTox HT-H295R MTT Assay (AID 2283718; active = hit-call score of the fitted dose curve at least 0.9, where 1 is the maximum; inactive = score below 0.9;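 as to AC50: curve fitted both ways so AC50 may mark viability loss or gain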). An outline of the steps: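 Human H295R adrenal cells, prestimulated 48 h with 10 uM forskolin, were exposed 48 h to chemicals in 0.1% DMSO. Viability was measured in the same wells by MTT (0.5 mg/ml, 4 h, 37 C), absorbance 570/650 nm, as percent of controls.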

Sequence of Cellular tumor antigen p53 (Homo sapiens) (P04637 whole entry, looked up): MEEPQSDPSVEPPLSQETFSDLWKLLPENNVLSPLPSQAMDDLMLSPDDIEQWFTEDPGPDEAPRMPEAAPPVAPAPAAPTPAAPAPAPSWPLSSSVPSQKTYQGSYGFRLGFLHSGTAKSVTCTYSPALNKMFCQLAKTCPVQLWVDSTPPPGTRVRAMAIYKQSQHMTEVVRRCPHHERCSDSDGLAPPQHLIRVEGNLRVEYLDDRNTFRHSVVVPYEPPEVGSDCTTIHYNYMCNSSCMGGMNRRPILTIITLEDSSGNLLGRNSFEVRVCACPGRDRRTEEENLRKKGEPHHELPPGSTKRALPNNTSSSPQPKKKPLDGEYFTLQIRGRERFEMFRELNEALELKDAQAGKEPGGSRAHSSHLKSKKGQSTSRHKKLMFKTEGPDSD

For `Cc1ccc([N+](=O)[O-])c(C)c1`, the compound was classed as inactive in [1], in experiment [2], in [3], in [4], in [5] and in [6]. The result in experiment [7] was inactive.
For `CN(N=O)C(=O)N[C@@H]1[C@@H](O)[C@H](O)[C@@H](CO)O[C@@H]1O`, the result in [2], in [3], in experiment [4], in experiment [8], in experiment [5] and in experiment [6] was inactive. The result in [7] was inactive.
`O=S(=O)(O)c1ccc(Cl)cc1`: the result in experiment [1], in experiment [8], in [6] and in experiment [7] was inactive.
With `CC(C)(C)c1cc(Cc2cc(C(C)(C)C)c(O)c(C(C)(C)C)c2)cc(C(C)(C)C)c1O`, in experiment [1], the compound was classed as inactive. The AC50 (commonly the midpoint of the concentration-response curve, whichever way the signal moves) in experiment [9] is 12.1 µM (active).
In the case of `Cc1cc(=O)[nH]c(C(C)C)n1`, the result in experiment [2], in experiment [3], in experiment [4], in experiment [8], in experiment [5] and in [6] was inactive. In addition, the outcome in experiment [7] was inactive.
`OCC1CCCO1` (configuration not stated): the outcome in [2], in [3], in experiment [8], in experiment [5], in [6] and in [7] was inactive.
For the compound `CCC(C)CO` (configuration not stated), the compound was called inactive in [1], in experiment [2], in experiment [3], in experiment [4], in experiment [5] and in experiment [6]. Also, in experiment [7], the outcome was inactive.
Consider `C=CCOC(=O)CC(C)C`, for which the compound was classed as inactive in experiment [1], in experiment [2], in [3], in [8], in experiment [5] and in experiment [6]. Moreover, in [7], the result was inactive.
For the compound `CCC(=O)OC(C)c1ccccc1` (configuration not stated), the call in experiment [1], in experiment [2], in experiment [4], in experiment [5], in [6] and in experiment [7] was inactive.
On to `CC(O)C#CC(C)O` (configuration not stated), for which the outcome in experiment [2], in [3], in experiment [4], in experiment [8], in experiment [5] and in experiment [6] was inactive. Besides, the outcome in [7] was inactive.
Regarding `CCOC(OCC)OCC`, the compound was called inactive in experiment [1], in experiment [3], in experiment [5] and in experiment [6].
`O=C1c2c(O)ccc(Nc3ccc(CCO)cc3)c2C(=O)c2c([N+](=O)[O-])ccc(O)c21`: the call in [1], in experiment [2], in [8], in experiment [5] and in experiment [7] was inactive.
With `CC(C)CCCC(C)CCO` (configuration not stated), the call in experiment [1], in experiment [2], in experiment [3], in [5], in experiment [6] and in experiment [7] was inactive.
As to `CC(=O)CCC(C)C`, the outcome in experiment [2], in [3], in experiment [4], in experiment [8], in [5] and in experiment [6] was inactive. For the same compound, the outcome in [7] was inactive.
Consider `O=C(c1ccccc1)c1ccc(O)cc1O`, for which the call in [1], in [2], in experiment [3], in [4], in [8] and in [5] was inactive. Besides, the result in experiment [7] and in experiment [10] was inactive. In addition, in [9], the AC50 is 6.04 µM (active) and 5.41 µM (active).
On to `CCCCCCCCn1sc(Cl)c(Cl)c1=O`, for which the AC50 was 31.5 µM (active) in experiment [1], 40.7 µM (active) in [3], 21.7 µM (active) in [4] and 80.4 µM (active) in [8]. The result in experiment [5], in experiment [6] and in experiment [7] was inactive.
Take `Cc1ccc2c(c1)OCC(=O)CO2`: the call in experiment [1], in [2], in [4], in experiment [8] and in experiment [7] was inactive.
Consider `CCOC(=O)C1CC(=O)C(=C(O)C2CC2)C(=O)C1` (configuration not stated), for which the result in experiment [2], in experiment [4], in [8], in experiment [6] and in [7] was inactive.
For the compound `CCN=C1C=CC(=C(c2ccc(N(CC)CC)cc2)c2ccc(N(CC)CC)cc2)c2ccccc21`, the AC50 in experiment [2] was 559 nM (active); in [3], 66.1 µM (active); in experiment [4] it was 2.8 µM (active); in experiment [8], 45.9 µM (active); in experiment [5], 57.2 µM (active); in [6], 69.4 µM (active). Moreover, the AC50 in experiment [7] is 50 µM (active); in experiment [9], 33.4 µM (active); in experiment [10], 1.72 µM (active); in experiment [11] it was 0.151 µM (active).
Turning to `Nc1c(Br)cc([N+](=O)[O-])cc1Br`, the compound was classed as inactive in experiment [1]. The AC50 in experiment [12] is 29.7 µM (active).
Take `CC(C)Nc1ccc(NC(C)C)c2c1C(=O)c1ccccc1C2=O`: the result in [2], in [4], in [5], in [6] and in experiment [7] was inactive.
Consider `CC(C)(C)c1cc(CCC(=O)NCCCCCCNC(=O)CCc2cc(C(C)(C)C)c(O)c(C(C)(C)C)c2)cc(C(C)(C)C)c1O`, for which the outcome in experiment [1] and in [12] was inactive.
As to `CCC/C=C/CO`, the compound was classed as inactive in experiment [1], in experiment [2], in experiment [4], in experiment [5], in experiment [6] and in experiment [7].
As for `CCOC(=O)CCC(C)=O`, the result in experiment [2], in experiment [4], in experiment [5], in experiment [6] and in experiment [7] was inactive.
For the compound `CCCCCCCCCCCCCCCCC`, the call in experiment [3], in experiment [4], in [5] and in experiment [7] was inactive.
On to `COC(=O)c1ccc(C=O)cc1`, for which the compound was classed as inactive in experiment [1], in experiment [2], in experiment [4], in experiment [5], in [6] and in experiment [7].
For the compound `CCCCCCCCCCCCCC[P+](CCCC)(CCCC)CCCC`, the AC50 in experiment [1] was 8.53 µM (active); in experiment [9], 47.9 µM (active); in experiment [10] it was 4.44 µM (active).
Regarding `CCCCOC(=O)[C@H](C)O`, the outcome in [2], in experiment [4], in experiment [5], in experiment [6] and in experiment [7] was inactive.
In the case of `Cc1ccc(O)cn1`, the call in [1], in experiment [9] and in experiment [10] was inactive.
`O=c1cccc[nH]1`: the call in experiment [1], in experiment [9] and in experiment [10] was inactive.
Take `CC(C)CC=C(C=O)c1ccccc1`: the compound was called inactive in experiment [3], in experiment [4], in [8] and in [7].
Turning to `CCN=c1cc2oc3cc(NCC)c(C)cc3c(-c3ccccc3C(=O)OCC)c-2cc1C`, the AC50 in experiment [1] is 32 µM (active); in experiment [2], 16 µM (active) and 6.62 µM (active); in experiment [3] it was 59.6 µM (active) and 36.8 µM (active); in [4], 17.8 µM (active) and 31.3 µM (active); in experiment [8], 67.5 µM (active) and 58.2 µM (active); in experiment [5], 21.9 µM (active) and 32 µM (active). In addition, the AC50 is 60.8 µM (active) and 63.2 µM (active) in experiment [6]; 35.8 µM (active) and 44.5 µM (active) in experiment [7]; 0.0769 µM (active) in [11].
With `CSc1ccc(Cl)cc1`, the outcome in [2], in experiment [3], in experiment [4], in [8], in experiment [5] and in experiment [6] was inactive. In experiment [7], the outcome was inactive.
